Shown is part of a subset that was picked to be rich in hits.
Pf Dd2 inh – qHTS Primary assay for Inhibitors of Plasmodium falciparum Dd2 growth in vitro; P. falciparum Dd2 growth, SYBR Green, 72 h; Potency, µM (titrated, usually from 28.9 µM), inactives show top-dose activity, negative = inhibition, hits mostly inhibitors; actives 4.3% (n = 120,000); active means well fitted inhibition curve with a large enough effect;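 further: plate controls were DMSO vehicle for no effect and reference drug for full effect; nearly all actives have a fitted effect of over 65% in size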
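Readout: SYBR Green fluorescence, 485 nm excitation, 535 nm emission, after ~16 h lysis at 37C. Before that, Dd2-infected red cells (2.5% hematocrit) grew 72 h with compound, 29 uM top final concentration.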
The depositor's hits bear a star; i = inactive; [ ] = remark or other dose. Potency means the concentration at half of the fitted maximal effect.

SMILES | Pf Dd2 inh
COCCCNC(=O)c1ccc(Cn2c(SCc3ccc(F)cc3)nc3cccnc32)cc1 | -22%
CC1(c2noc(C3CC3)n2)CCN(C(=O)CCc2nc3ccc(Cl)cc3[nH]2)CC1 | i
CCOc1ncccc1C(=O)NC1CC(c2nnc(CN(C)C)n2C)C1 (stereo not given) | 0%
Cc1ccc2nc(C3CCN(Cc4cccc(Cl)c4)CC3)[nH]c(=O)c2c1 | 1%
Cc1cc(C)c(NC(=O)Cn2c(=O)n(Cc3ccc(C(=O)NCc4ccc5c(c4)OCO5)cc3)c(=O)c3ccccc32)c(C)c1 | i
CC(=O)N1CCC(N(CCCOC(C)C)C(=O)Nc2ccc(C)c(C)c2)CC1 | 4%
O=C(NCc1nnc2ccc(-c3ccccc3)nn12)c1ccc(F)cc1 | i
OCCC1CN(Cc2cccn2-c2ccccn2)CCN1Cc1cccs1 (stereo not given) | -25%
COCCNC(=O)c1ccc(OC2CCN(CC3CCOC3)CC2)c(Cl)c1 (stereo not given) | -11%
O=c1c(N2CCc3ccccc3C2)csc2ccccc12 | 2%
Cc1cnc(CCNC(=O)Nc2ccc3c(c2)OCCO3)n1Cc1ccc(F)cc1 | -6%
O=C(Nc1ccc(Cl)cc1)c1nc2c(o1)CCN(Cc1ccccc1)CC2 | i
O=C(CC1(O)C(=O)N(CCc2ccccc2)c2ccc(Br)cc21)c1ccccc1O (stereo not given) | 10µM*
Cc1ccc(C2Cn3nnc(-c4noc(-c5ccoc5)n4)c3CO2)cc1 (stereo not given) | i
CC1CCN(C(=O)c2cc3n(n2)CC(c2ccc(Cl)cc2)OC3)CC1 (stereo not given) | i
COc1cc2nc(SCC(=O)Nc3cccc(C)c3)n3nc(-c4ccccc4)nc3c2cc1OC | 3%
O=C1CC(c2ccccc2)N(Cc2ccncc2)CCCN(C(=O)c2ccsc2)CCN1 (stereo not given) | 5.6µM*
Cc1c(C(=O)OC(C)C)sc(NC(=O)C2c3ccccc3Oc3ccccc32)c1C(=O)OC(C)C | 2.2µM*
CCOC(=O)C1CCCN(C(=O)c2ccc3c(c2)N(Cc2ccc(Cl)cc2)C(=O)c2ccccc2S3=O)C1 (stereo not given) | 11µM*
CCCOc1ccccc1C1C(C(=O)Nc2ccccc2)=C(C)Nc2nnnn21 (stereo not given) | 83%
CC(C)CCN1C[C@@H]2C(=O)N(Cc3ccc4c(c3)OCO4)C(=O)[C@@H]2C1 | 16%
COCC(=O)N1CC(F)(F)C[C@H]1c1nc(-c2cccnc2)no1 | 10%
COc1cccc(CC(=O)N2[C@@H]3CC[C@H]2CC(NC(=O)c2ccc(F)cc2)C3)c1 (stereo not given in full) | i
Cn1nc(C2CCN(C(=O)CCC3CCCC3)CC2)c2c1CCOC2 | i[5.79 µM]
CCn1c(Cn2ccnc2)nnc1C1CCN(C(=O)C(C)(C)OC)CC1 | -12%
SMILES | Pf Dd2 inh
COc1ccccc1C(=O)N1CCCn2nc(C)c(-c3ccccc3-c3ccccc3)c21 | -17%[44.1 µM]
O=C(NCCCN1CCCCC1)c1[nH]c2ccccc2c1Sc1ccc(Cl)cc1 | i
CC[C@@]1(C(=O)O)C[C@H](C(=O)NC(CO)CO)[C@H](c2ccc(F)cc2)N1C | -12%
O=C(C[C@@H]1CCNC[C@@H]1Cc1cc(CSc2ccccc2)on1)NCc1cccnc1 | i
COc1cc(NC(=O)Cn2ccn3nc(-c4ccccc4)c(CO)c3c2=O)cc(OC)c1OC | -10%
COC(=O)C1=C(C)N=C2SC=C(CC(=O)N3CCCCC3)N2C1c1ccc(Cl)cc1 (stereo not given) | -15%
CN1C(=O)c2cccn2CC1CNS(=O)(=O)Cc1ccccc1 (stereo not given) | -20%
Cc1ccc(O)c(-c2n[nH]c3c2C(c2ccccc2F)N(Cc2ccco2)C3=O)c1 (stereo not given) | 4.5µM*
CSc1cccc(CN(C)C(=O)c2ccc(CCC(C)(C)O)cc2)c1 | 2%
CN(CC1CCOC1)S(=O)(=O)c1ccc(F)c(Cl)c1 (stereo not given) | 12%[5.79 µM]
Cc1ccsc1C(=O)N1CC(C(=O)NC2CCCCC2)C2(CCOCC2)C1 (stereo not given) | -4%
CSCC(=O)N1C[C@@H](NC(=O)NC2CCCCC2)C[C@H]1C(=O)N(C)CC(N)=O | 21%[44.1 µM]
CCCCN(CCCC)S(=O)(=O)c1ccc2oc(C(=O)NCc3ccc(C)cc3)c(C)c2c1 | 8.9µM*
Cc1ccc(SC2CCN(Cc3cc4n(n3)CCNC4)CC2)cc1 | 10µM*
COc1ccc(N2CCN(C(=O)c3cn(C)c4ccc(S(=O)(=O)N(C)C5CCCCC5)cc4c3=O)CC2)cc1 | 11µM*
C1CNCC(c2nc(CCOCC3CCOCC3)no2)C1 (stereo not given) | -4%
CC(C)(C)C(=O)N1C[C@H]2OC(=O)N(CCc3cccc(Cl)c3)[C@H]2C1 | 6%
CN(C)c1ccc(-c2nnnn2[C@H]2CO[C@H]3[C@@H]2OC[C@H]3OCc2ccccc2)cc1 | i
COCCn1cnc2ccc(-c3ccnn3C)nc2c1=O | i
COc1ccccc1NC(=O)N1CCc2cc(OC)c(OC)cc2C1CNC(=O)c1ccco1 (stereo not given) | 7.1µM*
COc1ccccc1N1CCN(C(=O)CSc2n[nH]c(-c3ccccc3)n2)CC1 | -2%
Cc1nc(CCC(=O)N2CCCC(CCc3c(F)cccc3F)C2)n[nH]1 (stereo not given) | -6%
COc1ccc(CNC(=O)c2ccc3c(Cl)c4c(nc3c2)CCCC4)c(OC)c1 | -12%
CCC1=C(C(=O)OC)C(c2ccccc2Cl)N2C(CC(=O)N(C)Cc3ccccc3)=CSC2=N1 (stereo not given) | -9%
O=C(NC1C[C@H]2CC[C@@H](C1)N2C(=O)CCCc1ccccc1)c1ccc(F)cc1 (stereo not given in full) | 8.9µM*
SMILES | Pf Dd2 inh
O=C(O)C1=NOC2CN(Cc3ccc(F)c(F)c3F)CC12 (stereo not given) | 10%[44.1 µM]
Cc1cccc(OCCCCn2c(C3CC(=O)N(c4ccc(C)cc4C)C3)nc3ccccc32)c1 (stereo not given) | 11µM*
COc1ccc(NC(=O)CN2C(=O)NC(c3ccc(Cl)cc3)C3=C2COC3=O)cc1Cl (stereo not given) | -5%
Cc1cnn(CCC(=O)N2CC(F)(F)C[C@H]2c2nc(C)no2)c1 | 0%
O=C(NCCC1=CCCCC1)c1ccc2c(c1)N(Cc1ccccc1F)C(=O)c1ccccc1S2=O (stereo not given) | 13µM*
Cc1ccc(OCCC2CCN(C(=O)CCn3nc(C)cc3C)C2)cc1 (stereo not given) | i
CCOC(=O)C1(Cc2ccccc2Cl)CCN(S(=O)(=O)c2ccccc2)CC1 | -18%
Cc1ccc(C)c(S(=O)(=O)c2cn(C)c3cc(F)c(F)cc3c2=O)c1 | 10%
CC(C)C12CN3CC(C(C)C)(CN(C1)C3c1ccc(Cl)cc1)C2=O (stereo not given) | -13%
C=CCN1CC2(CCC1=O)CCN(C(=O)[C@H](OC)c1ccccc1)CC2 | -9%
Cc1ccc(C(=O)NCC(=O)N2CCCCCCNC(=O)CC2c2ccccc2)cn1 (stereo not given) | 7%
CCn1cc(CN2CC(Oc3ccc(-c4noc(-c5ccncc5)n4)cc3)C2)cn1 | 1.8µM*
Cc1ccc(CN2C[C@H]3CN(Cc4ccc(OC(F)(F)F)cc4)CCN3C2=O)cc1 | -24%[44.1 µM]
CC(=O)N1Cc2ccccc2CC2(CCCN(C)C2)C1 (stereo not given) | -7%[44.1 µM]
CC(C)Oc1ccc2c(NC(=O)CN3C(=O)CNC3=O)nn(CC(F)(F)F)c2c1 | -2%
O=C(Nc1ccc(F)c(F)c1)C1CCCN(S(=O)(=O)c2cccc3nonc23)C1 (stereo not given) | 31%
Cc1cc(C)c([S+](=O)([O-])c2nnn3c2nc(N2CCC(F)CC2)c2ccccc23)c(C)c1 | 11µM*
CC1CCN(C(=O)c2cc3c(s2)CCC(C(=O)O)C3)CC1 (stereo not given) | 3%

From PubChem
